Only some compounds are listed: those with a hit (about 6.6% of all), similar ones and a draw of the others.
GRIN3A LBD mod = modulators (binders) of human NR3A ligand-binding domain; AID 1259313; NR3A LBD differential scanning fluorimetry, Tm shift; 0% = protein alone, 100% = glycine-bound protein; Tm shift relative to glycine control, % at 25 µM; 2.5% of 340,000 active;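 active means melting temperature shift of at least 10% of the positive control shift, at one fixed dose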
Gli-Sufu block = antagonists of Gli-Sufu signaling; inhibition, % at 5 µM; Sufu-KO-LIGHT fibroblasts, Gli luciferase reporter luminescence; AID 588413; 0.74% of 340,000 active;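 active means inhibition above about 55%, limit read from the data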
Beta apoptosis = blocks beta cell apoptosis | INS-1E cytokine-induced death, ATP luminescence, 48 h; percent of positive-control rescue, neutral wells zero | protection from apoptosis, % (no concentration beside the values) | 0.8% of 300,000 active | AID 435005;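 active means Every replicate reaches about 75%, or at least half do and their mean reaches it too, limit read from the data; inconclusive means At least half of replicates reach the limit but their mean does not; inactive means Under half of replicates reach the limit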;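 further: higher means more ATP so stronger rescue from cytokine killing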
Mdm2 MdmX PPI = human Mdm2/MdmX binding inhibition | O15151+Q00987 | SaOS-2 split-luciferase Mdm2/MdmX complementation, luminescence | inhibition, % at 8 µM | 3% of 330,000 active | AID 485346;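 active means inhibition of at least 50% at 8 µM in the primary screen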
Target sequence (O15151 whole entry, looked up): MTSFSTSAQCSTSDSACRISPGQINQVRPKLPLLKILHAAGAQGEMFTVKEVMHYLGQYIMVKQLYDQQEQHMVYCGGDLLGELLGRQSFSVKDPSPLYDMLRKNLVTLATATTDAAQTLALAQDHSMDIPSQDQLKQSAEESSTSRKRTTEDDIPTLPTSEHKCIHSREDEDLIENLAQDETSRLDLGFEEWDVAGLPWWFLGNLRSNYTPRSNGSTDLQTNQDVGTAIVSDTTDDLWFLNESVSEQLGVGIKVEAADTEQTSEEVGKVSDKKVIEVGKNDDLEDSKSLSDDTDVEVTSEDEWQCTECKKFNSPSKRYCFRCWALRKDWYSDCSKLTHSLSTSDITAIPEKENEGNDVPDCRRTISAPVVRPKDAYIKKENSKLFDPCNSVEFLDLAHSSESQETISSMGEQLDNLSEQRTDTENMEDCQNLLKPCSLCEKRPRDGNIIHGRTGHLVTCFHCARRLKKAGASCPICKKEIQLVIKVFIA
Target sequence (Q00987 whole entry, looked up): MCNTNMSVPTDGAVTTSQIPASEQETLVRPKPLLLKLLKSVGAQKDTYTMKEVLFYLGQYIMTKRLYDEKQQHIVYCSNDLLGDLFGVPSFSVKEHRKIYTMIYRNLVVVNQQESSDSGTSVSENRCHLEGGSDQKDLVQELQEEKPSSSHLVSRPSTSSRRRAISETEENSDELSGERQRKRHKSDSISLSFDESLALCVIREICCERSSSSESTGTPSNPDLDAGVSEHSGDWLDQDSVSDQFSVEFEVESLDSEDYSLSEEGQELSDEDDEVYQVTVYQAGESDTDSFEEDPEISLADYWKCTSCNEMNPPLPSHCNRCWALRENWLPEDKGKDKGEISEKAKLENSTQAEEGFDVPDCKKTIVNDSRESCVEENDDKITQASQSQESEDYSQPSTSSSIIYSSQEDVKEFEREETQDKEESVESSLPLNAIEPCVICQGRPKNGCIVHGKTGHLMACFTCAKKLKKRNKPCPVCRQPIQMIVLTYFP
CSC inhib = blocks cancer stem cells. cancer stem cell-like cells viability, luminescence. inhibition, % at 7.5 µM. 1.1% of 300,000 active; in the data active means inhibition above about 75%; inconclusive means no clear call, values can overlap the other calls; tested in HMLE shEcad cells
MPTP block = permeability transition pore inhibition; inhibition, % at 10 µM; 1.4% of 360,000 active; isolated mouse mitochondria, Ca2+ swelling absorbance, 30 min;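 active means inhibition of 50% or more, scaled per plate between neutral and stimulator controls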
Hits are given with their value; - = inactive; ? = inconclusive; . = no result shown; ! = repeats disagree.

SMILES | GRIN3A LBD mod | Gli-Sufu block | Beta apoptosis | Mdm2 MdmX PPI | CSC inhib | MPTP block
O=S(=O)(c1ccc(F)c(Cl)c1)N1CCN(C/C=C/c2ccccc2)CC1 | - | - | - | - | . | -
COc1ccccc1C(=O)Nc1ccnn1C1CCN(Cc2cnc(N(C)C)s2)CC1 | - | - | - | - | - | -
Cc1nc2cc(NC(=O)NCc3ccc4c(c3)OCO4)ccc2o1 | . | - | - | - | - | -
COCCNC(=O)COc1ncnc2ccc(Br)cc12 | 13 | - | - | - | - | -
CCc1nc2c(OCC(=O)N3CCOCC3)cccn2c1N(C)C(=O)COc1ccccc1 | . | . | . | . | . | -
COCCN(C(=O)CNC(=O)c1ccco1)C(C(=O)NC1CCCC1)c1cccc(OC)c1 (stereo unspecified) | - | - | - | - | . | -
O=C(Cc1ccc(Cl)cc1)Nc1ccccc1Sc1ccccc1 | 15.4 | - | - | - | - | -
COc1cccc(C(=O)N=c2sc3c(C)ccc(OC)c3n2C)c1 | 12.3 | - | - | - | - | -
NS(=O)(=O)c1ccc(NC(=O)Nc2cccc(Cl)c2)cc1 | 33 | - | - | - | - | -
O=C(Nc1ccc(Nc2ccccc2)cc1)c1cccc(F)c1 | 29 | - | - | - | 75 | -
NC(=O)c1ccc(NC(=O)c2ccc(COc3ccc(F)cc3)o2)cc1 | - | - | - | - | - | -
O=C(c1ccc2c(c1)[nH]c(=S)n1c3ccccc3nc21)N1CCN(c2ncccn2)CC1 | 11 | - | - | - | - | -
Cc1ccc(C(=O)Nc2cccc([N+](=O)[O-])c2)cc1S(=O)(=O)Nc1cccc(C(=O)O)c1 | - | - | - | - | - | -
Cc1ccc(C)c(NC(=O)c2cc(-c3cc(C)ccc3O)n[nH]2)c1 | 15 | . | - | - | - | -
O=c1[nH]c(=O)n(C2OC(CO)C(O)C2O)c2c1CCCC2 (stereo unspecified) | . | . | . | . | . | -
O=C(N/N=C/c1ccccn1)c1ccc(Br)o1 | - | - | . | - | - | -
CCCC(c1nnnn1Cc1ccco1)N1CCN(c2cc(Cl)ccc2C)CC1 (stereo unspecified) | - | - | - | - | 136.0 | -
COc1cccc(C2CC(=O)Nc3cc4c(cc32)OCCO4)c1OC(C)C (stereo unspecified) | - | - | . | - | - | -
CC1CN(S(=O)(=O)c2csc(C(=O)Nc3ccccc3)c2)CC(C)O1 (stereo unspecified) | 15.5 | - | - | - | - | -
CC(O)CC(C(=O)NNc1ccccc1)C(=O)NNc1ccccc1 (stereo unspecified) | - | - | . | - | 91.6 | -
Cc1ccc(C(=O)Nc2cccc([N+](=O)[O-])c2)cc1S(=O)(=O)Nc1ccc(NC(=O)c2ccccc2)cc1 | 36 | - | - | - | - | -
Cc1ccc(NC(=O)c2c(C)noc2-c2snnc2C)cc1 | 11.9 | - | - | - | - | -
CC1CN(S(=O)(=O)c2ccc(C(=O)NCCCn3ccnc3)cc2)CC(C)O1 (stereo unspecified) | - | - | 113 | - | - | -
COc1ccc(-c2oc3cccnc3c2-c2ccc(OC)nc2)cc1 | - | - | . | - | - | -
CCSC1=C(C#N)C2(CCCCC2)C2=C(CC(C)(C)CC2=O)N1 | - | - | . | - | - | -
SMILES | GRIN3A LBD mod | Gli-Sufu block | Beta apoptosis | Mdm2 MdmX PPI | CSC inhib | MPTP block
O=S(=O)(c1ccc2nc(-c3ccccc3)[nH]c2c1)N1CCN(c2ccc(Cl)cc2)CC1 | 13 | - | - | - | - | -
CCCNC(=O)C/C(C)=N/NC(=O)COc1ccc(C)cc1Br | - | - | - | - | - | -
CC(=O)c1sc(NC(=O)c2cc(-c3ccccc3)nn2-c2ccccc2)nc1C | - | - | - | - | - | -
CC(=O)NCc1nc2ccccc2n1Cc1ccccc1C | - | - | - | - | - | -
CCOC(=O)c1c(C)nc2sc3c(=O)n(-c4ccc(C(C)=O)cc4)cnc3c2c1-c1ccc(Cl)cc1 | - | - | - | - | - | -
CC(C)(C)c1ccc(-c2noc(CCC(N)=O)n2)cc1 | - | 76 | - | - | - | -
COC(=O)c1cc(NC(=O)CC2SC(=Nc3ccccc3)N(CCc3c[nH]c4ccccc34)C2=O)cc(C(=O)OC)c1 (stereo unspecified) | 22.7 | - | - | - | - | -
CCOC(=O)/C(=N\Nc1cccc(Cl)c1)Sc1nnc(-c2ccc(OC)cc2)n1C | 13 | - | - | - | - | -
O=C(Cc1ccccc1)NN1CCCCC1 | - | - | - | - | - | -
CCc1sc(C(=O)Nc2ccc(NC(C)=O)cc2)cc1C | 11.1 | - | - | - | - | -
COc1cc(/C=C2/SC(=S)N(Cc3ccccc3)C2=O)ccc1OCC(=O)O | - | - | - | - | - | -
Cc1cc(C)nc(NS(=O)(=O)c2ccc(NC(=O)c3ccc(S(=O)(=O)N(C)C)cc3)cc2)n1 | - | - | . | - | - | -
CC(=O)c1ccc(NC(=O)c2ccc(S(=O)(=O)N3CCCC3)cc2)cc1 | - | - | - | - | - | -
Cc1cccc(N2CCN(C(=O)COc3ccc4c(c3)CCC4)CC2)c1C | - | - | - | - | - | -
COc1ccc(COC(=O)c2cc(S(=O)(=O)N3CCCCC3)ccc2N2CCOCC2)cc1 | - | - | - | - | - | -
COCCNc1nc(NCc2ccccc2OC)c2sccc2n1 | . | . | . | . | . | -
CCOc1ccc(NC(=S)/C(=C(\[O-])c2ccc(C)c([N+](=O)[O-])c2)[n+]2ccccc2)cc1 | - | - | - | - | - | -
Cc1cc(SCC(=O)Nc2ccc(O)cc2)n2ncc(-c3ccccc3)c2n1 | 27 | - | - | - | - | -
O=C(Nc1cccc(S(=O)(=O)Nc2ccccc2Cl)c1)c1ccc(N2CCCC2)c([N+](=O)[O-])c1 | 11 | - | - | - | - | -
COc1cc2c(C#N)c(N3CCN(C)CC3)nc(N)c2c(N)n1 | . | . | - | - | - | -
O=C(COC(=O)c1cc(S(=O)(=O)N2CCCCC2)ccc1N1CCOCC1)c1ccccc1Cl | . | . | . | . | . | -
O=C(O)CCN1C(=O)/C(=C\c2ccc(OCc3ccccc3)c(OCc3ccccc3)c2)SC1=S | - | - | - | - | - | -
CS(=O)(=O)N1CCN(c2ccccc2NC(=O)Nc2cccc(Cl)c2)CC1 | 12 | - | - | - | - | -
Cc1cc(C(=O)COC(=O)c2ccc(NC(=O)CC#N)cc2)c(C)n1-c1ccc(OC(F)F)cc1 | 17 | - | - | - | . | -
CCCN1CCC(NC(=O)Cc2cccc(C)c2)CC1 | - | - | - | - | - | -
SMILES | GRIN3A LBD mod | Gli-Sufu block | Beta apoptosis | Mdm2 MdmX PPI | CSC inhib | MPTP block
O=C(Nc1ccc2[nH]c(=S)sc2c1)Nc1ccccc1F | 29 | - | - | - | - | -
O=c1oc2ccccc2c(Nc2ccccc2O)c1[N+](=O)[O-] | - | - | - | - | - | -
O=c1[nH][nH]c2cc([N+](=O)[O-])ccc12 | - | - | . | . | . | -
Cc1cccc(NC(=O)CSc2nc3nc4c(cc3c(=O)n2-c2ccccc2)CCCC4)c1 | 18.8 | - | - | - | - | -
O=c1cc(-c2ccccc2)[nH]c2cc(Cl)ccc12 | - | - | - | - | - | -
NS(=O)(=O)c1ccc(C(=O)Nc2ccc(-c3nc4cccnc4s3)cc2)cc1 | 30 | - | - | - | - | -
O=C(NCc1cccnc1)c1cc(-c2ccccc2)on1 | 11 | - | - | - | - | -
